Measurements: PubChem BioAssay
For some of these results: Results with a measured potency or affinity are listed apart. Calls of active or inactive are those of the source. Unless noted, no rule for the calls is given here.

Legend:
[1] = antimalarial activity against Dd2 strain (AID 2302;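 active = growth inhibition above 50% at the single 2 µM test dose, taken to imply half-maximal potency below 2 µM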;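 also: 0% = DMSO untreated growth and 100% = chloroquine plus artemisinin killed control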); details: P. falciparum Dd2 in RBCs, LDH growth readout, 72 h; at 2 µM; stronger effect = higher value
[2] = HepG2 cytotoxicity, primary screen, cytotoxicity control for P. falciparum antimalarial project, cell-based, ATP luminescence (AID 2303;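 active = inhibition above 50%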;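 also: 0% = DMSO wells and 100% = digitonin-killed cells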); details: HepG2 viability, 24-48 h, at 10 µM, stronger effect = higher value
[3] = molecular target: L-lactate dehydrogenase (Plasmodium falciparum (isolate CDC / Honduras)) (UniProt Q27743); experiment: PfLDH activity inhibition – cell lysate, 3D7 strain, counter-screen for P. falciparum growth inhibition project (AID 2304);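 also: 0% = vehicle and 100% = reference inhibitor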; details: P. falciparum 3D7 crude extract, LDH APAD/NBT absorbance; at 2 µM; stronger effect = higher value
L-lactate dehydrogenase (Plasmodium falciparum (isolate CDC / Honduras)), sequence (Q27743 whole entry, looked up): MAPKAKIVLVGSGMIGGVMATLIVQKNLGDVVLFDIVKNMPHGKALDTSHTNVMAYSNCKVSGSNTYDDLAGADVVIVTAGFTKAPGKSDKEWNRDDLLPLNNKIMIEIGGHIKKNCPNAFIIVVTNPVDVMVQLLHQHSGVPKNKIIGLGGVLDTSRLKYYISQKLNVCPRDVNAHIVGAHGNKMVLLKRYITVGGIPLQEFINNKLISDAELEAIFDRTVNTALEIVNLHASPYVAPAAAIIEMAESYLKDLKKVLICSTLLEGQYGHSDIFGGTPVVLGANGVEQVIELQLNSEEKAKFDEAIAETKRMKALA

[4] = inhibition of 3D7 malaria parasite growth – strain 3D7 (AID 2306);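 also: 0% = DMSO wells and 100% = chloroquine plus artemisinin control wells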; details: P. falciparum 3D7 erythrocytic growth, LDH absorbance, 72 h; at 2 µM; stronger effect = higher value
[5] = molecular target: Calcium-dependent protein kinase 1 (Plasmodium falciparum (isolate 3D7)) (UniProt P62344); experiment: PfCDPK1 kinase inhibitors, biochemical, TCAMS library (AID 1159585; cut-off not given, nearly all actives have IC50 up to about 0.98 µM;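 also: inhibitors leave more ATP so luminescence rises with inhibition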); details: recombinant PfCDPK1, Kinase-Glo ATP depletion luminescence
Calcium-dependent protein kinase 1 (Plasmodium falciparum (isolate 3D7)), sequence (P62344 whole entry, looked up): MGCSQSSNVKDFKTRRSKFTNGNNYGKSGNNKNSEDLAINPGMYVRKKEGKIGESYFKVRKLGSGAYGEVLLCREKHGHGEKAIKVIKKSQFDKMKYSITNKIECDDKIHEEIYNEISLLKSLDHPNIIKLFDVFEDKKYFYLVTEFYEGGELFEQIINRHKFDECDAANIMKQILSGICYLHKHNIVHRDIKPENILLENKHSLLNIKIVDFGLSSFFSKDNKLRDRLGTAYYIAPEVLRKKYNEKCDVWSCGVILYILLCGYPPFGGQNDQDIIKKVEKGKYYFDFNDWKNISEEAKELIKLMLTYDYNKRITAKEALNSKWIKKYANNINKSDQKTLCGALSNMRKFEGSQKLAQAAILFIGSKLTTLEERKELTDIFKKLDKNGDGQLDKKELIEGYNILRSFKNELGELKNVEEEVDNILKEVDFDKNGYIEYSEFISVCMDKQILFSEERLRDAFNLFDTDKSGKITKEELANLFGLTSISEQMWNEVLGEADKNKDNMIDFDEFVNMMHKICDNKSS

[6] = molecular target: Plasmodium falciparum protein kinase 6 (PK6, PF3D7_1337100) (UniProt Q8IDW1); experiment: PfPK6 kinase inhibitors, biochemical, TCAMS library (AID 1159586); details: recombinant PfPK6, Kinase-Glo ATP depletion luminescence
Plasmodium falciparum protein kinase 6 (PK6, PF3D7_1337100), sequence (Q8IDW1 1-305): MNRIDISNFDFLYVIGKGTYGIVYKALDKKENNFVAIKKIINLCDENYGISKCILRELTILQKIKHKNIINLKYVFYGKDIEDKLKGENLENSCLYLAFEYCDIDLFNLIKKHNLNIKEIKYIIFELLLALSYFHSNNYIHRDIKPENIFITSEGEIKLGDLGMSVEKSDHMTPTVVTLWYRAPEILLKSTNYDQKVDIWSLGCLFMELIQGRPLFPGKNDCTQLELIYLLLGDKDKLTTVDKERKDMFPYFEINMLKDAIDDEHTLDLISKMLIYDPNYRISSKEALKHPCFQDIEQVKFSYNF

[7] = molecular target: Protein kinase 7 (PK7), Plasmodium falciparum 3D7 (PF3D7_0213400) (UniProt Q7YTF7); experiment: inhibition of Plasmodium PK7 catalytic activity – biochemical, TCAMS antimalarial set, Kinase-Glo luminescence (AID 1159587); details: recombinant PfPK7, Kinase-Glo ATP depletion luminescence
Protein kinase 7 (PK7), Plasmodium falciparum 3D7 (PF3D7_0213400), sequence (Q7YTF7 1-343): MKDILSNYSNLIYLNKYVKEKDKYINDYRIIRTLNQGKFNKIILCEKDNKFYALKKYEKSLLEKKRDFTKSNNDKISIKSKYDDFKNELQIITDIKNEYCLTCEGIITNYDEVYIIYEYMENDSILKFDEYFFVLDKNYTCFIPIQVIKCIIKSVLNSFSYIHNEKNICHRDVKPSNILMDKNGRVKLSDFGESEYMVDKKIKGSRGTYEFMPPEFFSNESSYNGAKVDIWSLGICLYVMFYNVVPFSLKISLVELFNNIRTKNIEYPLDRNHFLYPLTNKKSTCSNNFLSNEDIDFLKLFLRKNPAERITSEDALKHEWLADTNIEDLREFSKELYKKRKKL

[8] = molecular target: Calcium-dependent protein kinase 4 (Plasmodium falciparum (isolate 3D7)) (UniProt Q8IBS5); experiment: PfCDPK4 kinase inhibitors, biochemical, TCAMS library (AID 1159588; cut-off not given, nearly all actives have IC50 up to about 0.91 µM); details: recombinant PfCDPK4, Kinase-Glo ATP depletion luminescence
Calcium-dependent protein kinase 4 (Plasmodium falciparum (isolate 3D7)), sequence (Q8IBS5 whole entry, looked up): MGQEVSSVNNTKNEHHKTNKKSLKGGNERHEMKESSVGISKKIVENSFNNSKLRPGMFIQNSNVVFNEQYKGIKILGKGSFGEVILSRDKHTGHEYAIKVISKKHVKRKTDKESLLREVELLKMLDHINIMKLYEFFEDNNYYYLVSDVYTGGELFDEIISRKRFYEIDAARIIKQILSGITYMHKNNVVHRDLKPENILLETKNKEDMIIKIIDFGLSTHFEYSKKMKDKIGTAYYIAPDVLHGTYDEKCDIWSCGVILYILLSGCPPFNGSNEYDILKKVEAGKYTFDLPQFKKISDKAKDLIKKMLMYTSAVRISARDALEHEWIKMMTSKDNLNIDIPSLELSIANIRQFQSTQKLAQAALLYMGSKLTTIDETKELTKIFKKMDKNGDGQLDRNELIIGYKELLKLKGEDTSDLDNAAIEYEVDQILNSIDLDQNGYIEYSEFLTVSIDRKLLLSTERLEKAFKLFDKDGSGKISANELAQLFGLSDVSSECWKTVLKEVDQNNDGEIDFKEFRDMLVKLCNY

[9] = sensitizers of A549 cells to miR-34 induction, primary screen, imaging, A549 dox-inducible miR-34, nuclei and caspase counts (AID 1347080;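 active = compounds whose cell count with miR-34 switched on is under 0.7 times the count with it off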); details: A549 miR-34 inducible, Hoechst nuclei count, 48 h
[10] = viability rescue of complex I mutant cybrids, primary screen, cell-based, galactose medium, ATP luminescence (AID 1645843;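 active = z-score of at least 1.8 in each of two replicates, scored against plate mean and spread of sample wells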;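 also: positive z means more ATP and so rescue of galactose-driven cybrid death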); details: complex I mutant cybrid cells, 72 h, stronger effect = higher value
[11] = inhibitors of Cryptococcus chitosan production, flow cytometry, Cibacron Brilliant Red staining (AID 1347148); details: Cryptococcus neoformans chitosan, stronger effect = lower value; at 10 µM unless noted;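 also: compound exposure lasted three days at 37 degrees C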
[12] = stronger effect = lower value, cell number ratio, induced over uninduced
[13] = measured here: relative caspase fold change +Dox/-Dox
[14] = measured here: total cells with miR-34 induction, stronger effect = lower value
[15] = measured here: total cells without miR-34 induction

FC(F)(F)c1ccc2nccc(NN=Cc3ccc(Cl)cc3)c2c1
active: growth inhibition [1] 53% | growth inhibition [4] 102%
inactive: inhibition [2] 5% | inhibition [3] -2% | outcome [5] | outcome [6] | outcome [7] | outcome [8]

CN(C)CCCSc1ccccc1NC(=O)C=Cc1ccccc1
8880: cell count [9, 14]
9280: cell count [9, 15]
active: growth inhibition [4] 85%
inactive: growth inhibition [1] -3% | inhibition [2] -4% | inhibition [3] -5% | outcome [5] | outcome [6] | outcome [7] | outcome [8] | fold change [9, 12] 0.957 | z-score [10] -0.13
1.81: fold change [9, 13]

CCCc1cc(Cc2cnc(N)nc2N)cc(CCC)c1OC
active: growth inhibition [4] 92%
inactive: growth inhibition [1] 1% | inhibition [2] 18% | inhibition [3] 1% | outcome [5] | outcome [6] | outcome [7] | outcome [8]

CCc1nc2c(N)nc(N)nc2nc1-c1ccc(OC)cc1
inactive: growth inhibition [1] -3% | inhibition [2] 44% | inhibition [3] 2% | outcome [5] | outcome [6] | outcome [7] | outcome [8]
active: growth inhibition [4] 86%

CCOc1ccc(-c2nc3ccc(-c4nc5ccc(N6CCN(C)CC6)cc5[nH]4)cc3[nH]2)cc1
inactive: inhibition [2] 16% | inhibition [3] 1% | outcome [5] | outcome [6] | outcome [7] | outcome [8] | fold change [9, 12] 1.13 | fold fluorescence [11] 1.62 [at 110.5 µM]
active: growth inhibition [1] 99% | growth inhibition [4] 100%
711: cell count [9, 15]
805: cell count [9, 14]
0.41: fold change [9, 13]

Cc1noc(C)c1-c1cccc(CNCc2cccc(-c3csc(-c4nc5ccccc5[nH]4)c3)c2)c1
active: growth inhibition [1] 74% | growth inhibition [4] 100%
inactive: inhibition [2] 32% | inhibition [3] -7% | outcome [5] | outcome [6] | outcome [7] | outcome [8]

COc1ccc2nccc([C@@H](O)CN3CCC(NCc4ccc5nnsc5c4)CC3)c2c1
inactive: growth inhibition [1] 0% | inhibition [2] 16% | inhibition [3] 5% | outcome [5] | outcome [6] | outcome [7] | outcome [8]
active: growth inhibition [4] 99%

O=C(NCCCCCN1CCC(c2c[nH]c3ccccc23)CC1)Nc1ccc(I)cc1
active: inhibition [2] 51% | growth inhibition [4] 100%
inactive: growth inhibition [1] -1% | inhibition [3] 2% | outcome [5] | outcome [6] | outcome [7] | outcome [8]

O=C(Nc1ccncc1)c1cn(-c2ccccc2)nc1-c1cccs1
inactive: growth inhibition [1] 10% | inhibition [2] 7% | inhibition [3] 4% | outcome [5] | outcome [6] | outcome [7] | outcome [8]
active: growth inhibition [4] 98%
